Hits are enriched below; roughly 4.3% of the tested compounds scored in any of these assays.
MITF TRPM1 HTS = activators of MITF-driven TRPM1 promoter reporter, primary screen, cell-based, SK-MEL-5, luciferase, single point; activation, % at 12.5 µM; 300,000 compounds, 0.75% hits; SK-MEL-5 TRPM1-promoter luciferase, 24 h; % of positive control, neutral wells = 0;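 active means mean activation of at least 80% with every replicate also reaching 80%; inconclusive means mean reaches 80% but some replicate falls short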;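 further: 0% = neutral control wells and 100% = parthenolide positive control wells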
AF4-AF9 inh = inhibitors of AF4 peptide binding to AF9, primary screen, biochemical, AlphaScreen, biotin-AF4 peptide, FLAG-AF9, single point; Protein AF-9 (Homo sapiens), P42568; inhibition, % at 10 µM; 350,000 compounds, 0.47% hits; AID 651704, 2012;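 active means every replicate reaching a set inhibition limit, whatever the replicate mean, cut at about 25% in these data; inconclusive means mean inhibition reaches that limit but some replicates miss it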;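 further: 0% = plate neutral control median and 100% = total signal loss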
FGF22 binding = binders of human FGF22 protein, primary screen, FGF22 synaptogenesis inhibitor project, biophysical, thermal shift, single point; 340,000 compounds, 1.5% hits; activity (Tm shift, normalised), % at 9.99 µM; recombinant FGF22 thermal shift, SYPRO orange fluorescence; percent of sucrose octasulfate shift, DMSO zero; Fibroblast growth factor 22 (Homo sapiens), Q9HCT0;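 active means mean Tm shift, scaled 0 neutral to 100 positive control, at about 1.3% or above, every replicate too, limit read from the data; inconclusive means no clear call, values can overlap the other calls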
Target sequence (Q9HCT0 whole entry, looked up): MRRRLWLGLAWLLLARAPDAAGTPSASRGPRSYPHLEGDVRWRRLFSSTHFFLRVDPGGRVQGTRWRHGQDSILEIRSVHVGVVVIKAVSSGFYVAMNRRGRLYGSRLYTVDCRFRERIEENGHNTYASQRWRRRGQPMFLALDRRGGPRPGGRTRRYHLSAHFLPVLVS
SMARCA2 activ = SMARCA2 (BRM) function activators, primary screen, cell-based, luminescence, high throughput | MG213 cells, MMTV-luciferase reporter, dexamethasone, overnight | activation, % at 9.1 µM | 370,000 compounds, 1% hits; in the data active means activation above about 7.8%;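 further: 0% = vehicle wells and 100% = reference activator wells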
esBAF inh = Bmi1 luciferase reporter increase in mESCs, primary screen, esBAF inhibitor project, mouse ES cells, Bmi1 luciferase knock-in, single point; 350,000 compounds, 2% hits; 24 h; 100% = twice the neutral-well signal; reporter increase, % at 12.5 µM; in the data active means activation above about 40%; inconclusive means no clear call, values can overlap the other calls;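 further: 0% = median of the plate's neutral control wells and 100% = double that signal; a rise in the Bmi1 reporter signal indicates esBAF inhibition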
Wnt act = Wnt/beta-catenin pathway activators, primary screen, cell-based, plate reader, single point. Wnt/beta-catenin reporter cell assay, activator. activation, % at 9.35 µM. 300,000 compounds, 1.2% hits. AID 743398, 2014; in the data active means activation above about 30%, passing the limit was not always enough; inconclusive means no clear call, values can overlap the other calls;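 further: 0% = neutral control wells and 100% = positive control wells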
Starred values were filed as active, the others as inactive; ? = inconclusive; · = no result given.

SMILES	MITF TRPM1 HTS	AF4-AF9 inh	FGF22 binding	SMARCA2 activ	esBAF inh	Wnt act
Cc1ccc(NC(=O)Cc2nc(CSc3nnc(-c4ccc5c(c4)OCO5)o3)cs2)cc1	·	·	·	-1	51*	18
CC(=O)c1ccc(NC(=O)c2ccc(C)c(Br)c2)cc1	68	-2	0	7	·	69*
CC(=O)Nc1ccc(C(=O)Nc2nc(-c3cccnc3)cs2)cc1	-1	-3	43*	-5	7	0
CC(=O)Nc1ccc(/C=N/N2CCCCC2)cc1	74	3	0	-1	62*	9
CN(c1cc2c(c3c1ccn3C)C1CCC2C1)C1CCCCC1 (stereo unspecified)	·	39*	0	1	-2	1
COc1cccc(OCc2cc(C(=O)N3CCN(c4ccccc4OC)CC3)no2)c1	83*	2	0	4	77*	37*
O=C(COc1ccccc1Cl)N1CCc2ccccc2C1	·	-10	0	0	31	3
COc1cccc(Nc2ncnc3sccc23)c1	72	-3	0	-1	59*	9
COc1ccccc1NC(=O)C[C@H]1CC[C@H]2[C@@H](COc3ccc(NS(C)(=O)=O)cc3C(=O)N2C)O1	·	0	0	·	1	·
CCC(=O)Nc1ccc2c(c1)OC[C@@H](C)N(Cc1ccccn1)C[C@H](C)[C@H](OC)CN(C)C2=O	·	6	0	·	-7	·
CCOC(=O)N(C)C[C@@H]1OCc2cn(nn2)CCCC(=O)N([C@@H](C)CO)C[C@@H]1C	·	-1	0	·	4	·
C[C@H]1CN([C@@H](C)CO)C(=O)Cc2cc(NC(=O)CCCCCC(=O)Nc3ccccc3N)ccc2O[C@@H]1CN(C)Cc1ccc(Cl)c(Cl)c1	·	-1	0	·	2	·
Clc1ccc(CN2CCN(N=Cc3cccc(OCc4ccccc4)c3)CC2)cc1	·	·	·	1	·	·
COc1cc(C2C(C#N)=C(N)OC3=C2C(=O)CC(C)(C)C3)cc([N+](=O)[O-])c1O (stereo unspecified)	-7	0	0	-4	·	40*
C[C@@H]1CNCCN1c1ccc(N2CCN(Cc3ccccc3)[C@@H](C)C2)c(C#N)c1	·	·	0	1	·	-9
Cc1noc(C)c1S(=O)(=O)Nc1cccc2c1O[C@H](CN(C)Cc1ccc(Oc3ccccc3)cc1)[C@H](C)CN([C@H](C)CO)C2=O	·	-1	0	·	6	·
COc1cccc(C(=O)Nc2nc(C)cs2)c1	38	·	·	5	0	44*
O=C(N/N=C/c1ccccn1)c1cc(-c2ccc3ccccc3c2)n[nH]1	-3	1	0	2	·	5
CCC(=O)N1[C@H](CO)[C@H]2c3ccccc3N(C(=O)c3ccncc3)C[C@H]21	·	-4	0	·	-4	·
C[C@@H]1CCCCO[C@@H](CN(C)S(=O)(=O)c2cn(C)cn2)[C@@H](C)CN([C@@H](C)CO)C(=O)c2cc(NC(=O)C3CCCCC3)ccc2O1	·	-6	0	·	-1	·
CN(C)/C=C/C(=O)c1ccc(Oc2ccccc2)cc1	58	-5	0	-1	51*	-3
O=C(C[C@@H]1C=C[C@H](NC(=O)C2CC2)[C@@H](CO)O1)Nc1ccccc1	·	-1	0	·	-4	·
CCCNC(=O)N1C[C@H](C)[C@@H](OC)CN(C)C(=O)c2ccc(NC(=O)CCC)cc2OC[C@@H]1C	·	-3	0	·	·	·
CCc1ccccc1NC(=O)c1cnc2scc(C)n2c1=O	·	-11	0	-5	56*	1
CCOCCCNC(C(=O)Nc1ccc(OC)c(Cl)c1)c1ccccc1 (stereo unspecified)	8	0	43*	1	-6	1
CCc1ccc(NC(=O)Nc2ccon2)cc1	59	1	0	2	44*	17
C[C@@H]1CN([C@H](C)CO)C(=O)c2cc(NC(=O)Nc3ccc(C(F)(F)F)cc3)ccc2O[C@@H](C)CCCCO[C@@H]1CN(C)Cc1ccccc1	·	0	-1	·	-9	·
Cc1ccc(C)c(N2CCN(C(=O)CCc3nc(-c4ccccc4F)no3)CC2)c1	33	0	0	-1	3	0
O=C(c1ccc(-c2ccc([N+](=O)[O-])cc2Cl)o1)N1CCOCC1	-8	-2	0	-1	·	1
CC1CCCCN1C(=O)CSc1nnc(-c2ccc(Cl)s2)o1 (stereo unspecified)	72	·	·	3	63*	·
